Screening results as filed in PubChem BioAssay.
D2 antagonist: HTS Assay for Allosteric Antagonists of the Human D2 Dopamine Receptor: Primary Screen for Antagonists. D(2) dopamine receptor (Homo sapiens), P14416. HEK293 TREx D2 cells, calcium flux, dopamine EC80. inhibition, % at 10 µM. 340,000 compounds, 2% hits. AID 485344, 2010; in the data active means inhibition above about 30%; inactive means below that, where a call was filed
Target sequence (P14416 whole entry, looked up): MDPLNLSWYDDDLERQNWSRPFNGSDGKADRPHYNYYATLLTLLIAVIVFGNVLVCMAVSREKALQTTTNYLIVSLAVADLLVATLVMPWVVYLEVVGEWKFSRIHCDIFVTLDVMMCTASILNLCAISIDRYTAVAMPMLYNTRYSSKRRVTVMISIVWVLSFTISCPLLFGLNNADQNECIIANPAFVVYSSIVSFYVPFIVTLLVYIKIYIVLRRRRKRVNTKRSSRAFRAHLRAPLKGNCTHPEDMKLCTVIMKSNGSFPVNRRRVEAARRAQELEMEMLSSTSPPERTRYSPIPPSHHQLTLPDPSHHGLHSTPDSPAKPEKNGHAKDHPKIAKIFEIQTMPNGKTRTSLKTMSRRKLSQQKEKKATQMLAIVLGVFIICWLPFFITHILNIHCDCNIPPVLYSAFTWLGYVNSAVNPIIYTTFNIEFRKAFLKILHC
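Calcium mobilization kinetics were recorded at 1 s intervals in tetracycline-induced HEK293 T-REx D2 cells, first for 180 s after compound addition and then 180 s after EC80 dopamine.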
D2 ag-1: HTS Assay for Allosteric Agonists of the Human D2 Dopamine Receptor: Primary Screen for Agonists; D(2) dopamine receptor (Homo sapiens), P14416; HEK293 T-REx D2 cells, calcium flux agonist mode; activation, % at 2 µM; 340,000 compounds, 0.53% hits;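 active means activation over 3 SD above normal in the single-dose calcium agonist read, cut at about 30% in these data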
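Tetracycline-induced HEK293 Trex cells with D2 receptor force-coupled to calcium signaling, plated overnight at 30 C and loaded with no-wash calcium dye. Calcium flux read kinetically for 180 s after compound addition; responses flag agonists.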
D2 ag-2: Beta-Arrestin HTS for Positive Allosteric Modulators of the Human D2 Dopamine Receptor: Agonists. 360,000 compounds, 0.084% hits. AID 624465, 2012. DiscoveRx PathHunter D2 beta-arrestin, luminescence, 90 min; 100% = 57 uM dopamine signal. activation, % (concentration not given with the values). D(2) dopamine receptor (Homo sapiens), P14416; in the data active means activation above about 40%; inconclusive means between about 15% and that limit
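DiscoveRx PathHunter D2 beta-arrestin cells (2,100/well) attached overnight, then compound-stimulated 90 min at 37 C in HBSS/10 mM HEPES/0.1% Tween-20 buffer; beta-galactosidase complementation read by luminescence after 1 h at ambient temperature. Dopamine 57 uM final (EC100) as control.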
D2 PAM-1: Beta-Arrestin HTS for Positive Allosteric Modulators of the Human D2 Dopamine Receptor: Potentiators | D(2) dopamine receptor (Homo sapiens), P14416 | DiscoveRx D2 beta-arrestin cells, luminescence, 90 min; 100% = 57 uM dopamine signal | potentiation, % (concentration not given with the values) | 360,000 compounds, 0.23% hits | AID 624464, 2012; in the data active means potentiation above about 50%; inconclusive means mostly about 30% to 49%
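D2 cells co-treated with compound plus 50 nM dopamine (EC20) for 90 min at 37 deg C to detect potentiation. Beta-arrestin recruitment was read as enzyme-fragment luminescence after 1 h at ambient temperature. Full response was set by 57 uM dopamine.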
D2 PAM-2: HTS Assay for Positive Allosteric Modulators of the Human D2 Dopamine Receptor: Primary Screen for Potentiators. potentiation, % at 10 µM. HEK293 T-REx D2, calcium flux, EC20 dopamine potentiation. AID 485347, 2010. 340,000 compounds, 0.34% hits. D(2) dopamine receptor (Homo sapiens), P14416;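 active means potentiation over 3 SD above the plate norm, cut at about 30% in these data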
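Cells plated with tetracycline inducer and held overnight at 30 C; calcium dye loaded 30–90 min at room temperature; baseline taken, compound added and read 180 s; EC20 dopamine then added and read 180 s.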
D3 ag: qHTS of D3 Dopamine Receptor Agonist: D3 Dopamine Receptor B-arrestin Agonist Confirmatory Assay. shares compounds with D2 ag-1. DiscoveRx D3 beta-arrestin cells, luminescence, 90 min. Potency, µM (series often up to 76.9 µM), usual class: activators. 2,300 compounds, 4% hits. AID 720506, 2013; further: nearly all actives have a fitted effect of over 70% in size
D2 ag-3: qHTS of D3 Dopamine Receptor Agonist: D2 Dopamine Receptor B-arrestin Agonist Counterscreen; DiscoveRx PathHunter D2 beta-arrestin, luminescence, 90 min; response scale: percent relative to full dopamine signal; shares compounds with D2 ag-1; 2,300 compounds, 5.9% hits; Potency, µM (highest dose often 76.9 µM), hits mostly activators; further: nearly all actives have a fitted effect of over 70% in size
Hits are given with their value; ! = a repeat was not active. Hits are enriched below; roughly 2.4% of the tested compounds scored in any of these assays. Unless noted, the call rests on the fitted dose curve; in most records, active means well fitted activation curve with a large enough effect; inconclusive means small, poorly fitted or top-dose-only effect; inactive means flat fitted curve, though single readings scatter.

Screening O=C1CC(N2CCN(Cc3ccc4c(c3)OCO4)CC2)C(=O)N1Cc1ccc(N2CCCC2=O)cc1 (centres undefined) returned D2 antagonist inactive, D2 ag-1 54, D2 ag-2 inactive, D2 PAM-1 inactive, D2 PAM-2 inactive, D3 ag inactive and D2 ag-3 inactive.
For CCCCC(=O)Nc1ccc2c(c1)nc(CCN1CCN(c3ccccn3)CC1)n2C the results were D2 antagonist 51, D2 ag-1 67, D2 ag-2 inactive, D2 PAM-1 inactive, D2 PAM-2 inactive, D3 ag inconclusive and D2 ag-3 inconclusive.
Screening Cc1ccc(C(=O)NCCc2ccc(S(N)(=O)=O)cc2)cc1-n1cnc2cccnc21 returned D2 PAM-2 inactive.
For COc1ccc(NS(=O)(=O)c2cccc(C(=O)N3CCC3)c2)cc1 the results were D2 antagonist inactive, D2 ag-1 inactive, D2 ag-2 inactive, D2 PAM-1 inactive, D2 PAM-2 inactive, D3 ag inactive and D2 ag-3 inactive.
`CCOc1ccc(C2c3c(oc4ccc(C)cc4c3=O)C(=O)N2c2nc(C)c(C)s2)cc1OC` (centres undefined) gave D2 PAM-2 inactive.
O=C(CCN1CCN(c2ccccc2)CC1)Nc1ccc(OCc2ccccc2)cc1 was read as D2 antagonist 65, D2 ag-1 53, D2 ag-2 inactive, D2 PAM-1 inactive, D2 PAM-2 inactive, D3 ag inconclusive and D2 ag-3 inconclusive.
Screening Cc1cc(C)nc(N2CCCC(C(=O)NCc3ccc4c(c3)OCO4)C2)n1 (centres undefined) returned D2 antagonist inactive, D2 ag-1 inactive, D2 ag-2 inactive, D2 PAM-1 inactive and D2 PAM-2 inactive.
Screening COC(=O)c1ccc(NC(=O)CCN2CCN(c3ccccc3)CC2)cc1 returned D2 antagonist 50, D2 ag-1 54, D2 ag-2 inconclusive, D2 PAM-1 inactive, D2 PAM-2 inactive, D3 ag inconclusive and D2 ag-3 inconclusive.
Screening CCCCN(CC)CCNC(=O)c1cc2c(-c3ccc(Cl)cc3)nn(C)c2s1 returned D2 antagonist 71.8, D2 ag-1 44.3!, D2 ag-2 74.9, D2 PAM-1 56.7, D2 PAM-2 inactive, D3 ag inconclusive and D2 ag-3 25.1µM.
`c1ccc(-c2nnc3n2N=C(c2ccc4c(c2)OCO4)CS3)nc1` gave D2 antagonist inactive, D2 ag-1 inactive, D2 ag-2 inactive, D2 PAM-1 inactive and D2 PAM-2 inactive.
CCCN(CCC)CCNC(=O)c1cc2c(-c3ccc(Cl)cc3)nn(C)c2s1 was read as D2 antagonist 37.0, D2 ag-1 45.0, D2 ag-2 inconclusive, D2 PAM-1 inactive, D2 PAM-2 inactive, D3 ag inactive and D2 ag-3 inconclusive.
For NC(=O)c1ccc(SCC(=O)OCC(=O)NC2CCCCCCC2)c([N+](=O)[O-])c1 the results were D2 antagonist inactive, D2 ag-1 inactive, D2 ag-2 inactive, D2 PAM-1 inactive, D2 PAM-2 inactive, D3 ag inactive and D2 ag-3 inactive.
CC(c1ccccc1)n1cc(C(=O)NCCN2CCOCC2)nn1 (centres undefined) was read as D2 antagonist inactive, D2 ag-1 inactive, D2 ag-2 inactive, D2 PAM-1 inactive and D2 PAM-2 inactive.
`CC(=O)c1cccc(NC(=O)C(C)OC(=O)c2ccc(-n3cnnn3)cc2)c1` (centres undefined) gave D2 antagonist inactive, D2 ag-1 inactive, D2 ag-2 inactive, D2 PAM-1 inactive and D2 PAM-2 inactive.
NC(=O)c1nsc(C(=O)N(c2ccccc2)C(C(=O)NCc2ccc(F)cc2)c2ccc(O)cc2)c1N (centres undefined) was read as D2 antagonist 57, D2 ag-1 inactive, D2 ag-2 inactive, D2 PAM-1 inactive, D2 PAM-2 inactive, D3 ag inactive and D2 ag-3 inactive.
Screening COc1ccc(NC(=O)C(=O)NCCN2CCN(C(=O)c3cccs3)CC2)cc1 returned D2 antagonist 44.4, D2 ag-1 inactive, D2 ag-2 inactive, D2 PAM-1 inactive, D2 PAM-2 inactive, D3 ag inconclusive and D2 ag-3 inactive.
Screening CC(C)c1cccc(C(C)C)c1OC(=O)[C@H]1OC(c2ccc(Br)cc2)=C[C@@H]1c1ccc(Br)cc1 returned D2 antagonist inactive, D2 ag-1 inactive, D2 ag-2 inactive, D2 PAM-1 inactive, D2 PAM-2 inactive, D3 ag inactive and D2 ag-3 inactive.
Screening CC(=O)N/C(=C/C(C)C)c1ccccc1 returned D2 antagonist inactive, D2 ag-1 inactive, D2 ag-2 inactive, D2 PAM-1 inactive, D2 PAM-2 inactive, D3 ag inactive and D2 ag-3 inactive.
`CCc1ccc(NC(=O)c2sc3nc(C)cc(C)c3c2NC(=O)c2ccccc2OC)cc1` gave D2 ag-1 inactive and D2 PAM-2 inactive.
`CC(=O)N1CCCc2cc(S(=O)(=O)N(C)CC(=O)Nc3ccc(C(C)C)cc3)ccc21` gave D2 ag-1 inactive and D2 PAM-2 inactive.
For COc1cccc(C(C)NC(=O)Nc2ccccc2Cl)c1 (centres undefined) the results were D2 antagonist inactive, D2 ag-1 inactive, D2 ag-2 inactive, D2 PAM-1 inactive, D2 PAM-2 inactive, D3 ag inactive and D2 ag-3 inactive.
Screening CC(C)(C)C1CCc2c(sc(NC(=O)CCC(=O)O)c2C(=O)Nc2ccccc2C(F)(F)F)C1 (centres undefined) returned D2 ag-1 inactive and D2 PAM-2 inactive.
`CCOc1ccc(NC(=O)Cn2nnc(C(=O)NCCc3ccc(OC)c(OC)c3)c2N)cc1` gave D2 antagonist inactive, D2 ag-1 inactive, D2 ag-2 inactive, D2 PAM-1 inactive and D2 PAM-2 inactive.
Screening Cc1cc(C)nc(/N=C(\N)Nc2ccc(CC(=O)OC(C)C)cc2)n1 returned D2 antagonist 59, D2 ag-1 33, D2 ag-2 inactive, D2 PAM-1 inactive, D2 PAM-2 inactive, D3 ag inactive and D2 ag-3 inconclusive.
Screening COc1ccc(CCNC(=O)c2cc(C3CC3)on2)cc1OC returned D2 antagonist inactive, D2 ag-1 inactive, D2 ag-2 inactive, D2 PAM-1 inactive, D2 PAM-2 inactive, D3 ag inactive and D2 ag-3 inactive.
COc1ccc(NC(=O)N2CCC(CN3CCCC3)CC2)c(OC)c1 was read as D2 ag-1 inactive and D2 PAM-2 inactive.
Screening Nc1nnc(SCC(=O)NNC(=O)c2ccc(F)cc2)s1 returned D2 antagonist inactive, D2 ag-1 inactive, D2 ag-2 inactive, D2 PAM-1 inactive and D2 PAM-2 inactive.
